An excerpt weighted towards active compounds, which were near 11% of everything screened.
MCF10A rerep – induces DNA re-replication in MCF 10a normal breast cells. MCF 10A DNA re-replication, Hoechst nuclear intensity, 48 h. Potency, µM (doses to about 46.1 µM), for inactives: at the top dose activity, positive = re-replication, actives largely listed as activators. hit rate 2.9% among 350,000. AID 624296; note: potency is the fitted concentration of half-maximal effect; % of control where 0% means no effect; nearly all actives have a fitted effect of over 50% in size
IL1B secr inh – inflammasome signaling inhibition, IL-1 beta readout; activity change, % at 57.5 µM; AID 743279; THP-1 LPS/ATP IL-1B secretion, AlphaLISA, 16 h; stronger effect = lower value; hit rate 4.7% among 360,000; in the data active = activity change below about -50%; inconclusive = mostly about -30% to -49%; note: % is set by controls: 0 for no effect and ±100 for the full control effect
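THP-1 cells pretreated 1 hr with compounds (up to 57.5 uM final), then stimulated with LPS (250 ng/mL final) plus ATP (1.25 mM final); secreted IL-1B measured by AlphaLISA after 16 hr, decreased signal indicating inhibition.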
Gal4-VP16 FLuc – inhibits Gal4-VP16 luciferase reporter, ROR gamma counter-screen; Drosophila S2 Gal4-VP16 UAS-luciferase, luminescence, 20 h; Potency, µM (highest dose often 53.6 µM), without a hit: at the highest dose activity, negative = inhibition, most hits filed as inhibitors; hit rate 3.5% among 310,000; AID 2546;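 note: Gal4-VP16 expression switched on by copper sulfate through the metallothionein promoter; potency is the fitted concentration of half-maximal effect; % is set by controls: 0 for no effect and ±100 for the full control effect; nearly all actives have a fitted effect of over 50% in size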
SW480 rereplic – inducers of DNA re-replication in SW480 colon cancer cells; Potency, µM (top dose mostly 46.1 µM), inactives show top-dose re-replication activation, actives largely listed as activators; SW480 DNA re-replication, Hoechst DNA content imaging, 48 h; hit rate 1.8% among 340,000; note: potency is the fitted concentration of half-maximal effect; % of control where 0% means no effect; nearly all actives have a fitted effect of over 55% in size
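DNA re-replication was detected as more nuclei of elevated Hoechst intensity after 48 hr exposure to compound (23 nL pinned per well of 250 cells).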
RORgamma inh – blocks mouse ROR gamma transcriptional activity; P51450; Drosophila S2 Gal4-RORgamma UAS-luciferase reporter, 20 h; hit rate 5.4% among 310,000; Potency, µM (titrated, usually from 53.6 µM), for inactives: at the top dose activity change, negative = inhibition, usual class: inhibitors; note: potency is the fitted concentration of half-maximal effect; % is set by controls: 0 for no effect and ±100 for the full control effect; nearly all actives have a fitted effect of over 60% in size
Target sequence (P51450 whole entry, looked up, the tested form may be a part): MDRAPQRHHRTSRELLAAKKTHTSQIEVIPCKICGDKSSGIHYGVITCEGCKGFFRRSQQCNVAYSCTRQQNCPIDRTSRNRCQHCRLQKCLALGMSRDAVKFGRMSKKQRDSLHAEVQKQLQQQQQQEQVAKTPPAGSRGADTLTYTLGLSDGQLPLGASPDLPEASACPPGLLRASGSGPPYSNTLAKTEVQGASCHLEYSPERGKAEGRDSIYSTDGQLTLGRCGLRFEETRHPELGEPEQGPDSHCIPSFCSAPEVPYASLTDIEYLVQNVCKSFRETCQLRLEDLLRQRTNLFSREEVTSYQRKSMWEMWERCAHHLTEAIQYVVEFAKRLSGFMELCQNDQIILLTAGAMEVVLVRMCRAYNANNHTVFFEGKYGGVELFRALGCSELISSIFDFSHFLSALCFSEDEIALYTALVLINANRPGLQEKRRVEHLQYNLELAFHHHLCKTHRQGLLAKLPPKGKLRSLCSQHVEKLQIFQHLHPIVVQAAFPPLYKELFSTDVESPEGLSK
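ROR gamma transcriptional activity was tracked as Gal4-UAS luciferase output in stably transfected Drosophila Schneider cells, with compound added 1 hr before 700 uM copper sulfate induction and a 20 hr ambient-temperature incubation.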
Numbers without * were called inactive; ? = inconclusive; · = no result shown; [ ] = dose if it differs, or a comment. Unless noted, calls come from the whole dose curve; as a rule, active = well fitted curve in the direction sought with a large enough effect; inconclusive = small, poorly fitted or top-dose-only effect, or another doubt; inactive = no such curve, though single readings can be large; an effect the other way counts as inactive or inconclusive.

SMILES	MCF10A rerep	IL1B secr inh	Gal4-VP16 FLuc	SW480 rereplic	RORgamma inh
Cc1ccc(C)c(Sc2ccc(NC(=O)CCl)cc2)c1	?	-88.2*	?	25.9%	-13.7%[10 µM]
CC1(C)CC(=O)C2=C(C1)NC1=C(C(=O)c3ccccc31)C2c1ccccc1 (centres undefined)	16.4%	-85.0*	-11.0%	-0.3%	?
CCOC(=O)C1CCCN(C(=S)NC(=O)/C=C/c2ccc(F)cc2)C1 (centres undefined)	0.7%	-16.2	7.08µM*	-0.1%	10µM*
O=C(Nc1ccc(Cl)cc1)Nc1nc(-c2ccccc2O)cs1	20.0%	-68.7*	-11.2%	16.5%	0.5%
O=C(CSc1ccc(Cl)cc1)Nc1cccc(NC(=O)c2ccco2)c1	?	-65.8*	-0.2%	-7.6%	40.1%
CCc1ccc(CN(Cc2cccnc2)C(=O)/C=C/c2ccc(OC)cc2)cc1	18.4µM*	0.0	5.7%	15.9%	23.8%
O=C1c2cccc3cccc(c23)N1Cc1cccc(F)c1	25.9µM*	-14.9	7.6%	?	-6.4%
Cc1ccc(Nc2c(-c3ccc(N4CCOCC4)cc3)nc3ncccn23)cc1	0.4%	-23.9	9.9%	-2.2%	?
COc1cc(C(=O)N/N=C/c2ccsc2C)cc(OC)c1OC	?	56.1	?	0.651µM*	12.6µM*
CCCCn1c(-c2ccc(C(C)(C)C)cc2)nc2cc3[nH]c(=O)c(C(C)C)nc3cc21	18.4µM*	27.2	-2.2%	3.1%	15.5%
COC(=O)C1=C[C@@H](C(=O)OC)[C@@H]2C3=C(C(=O)[C@@]2(C)NC(=O)c2ccccc2)[C@H](C)n2c(=O)n(C)c(=O)n2[C@@H]3C1	3.8%	56.0	·	?	·
O=C(Nc1c2c(nn1-c1ccccc1)CS(=O)C2)c1ccco1 (centres undefined)	-0.1%	9.6	-15.7%	-3.2%	-5.5%
O=C(COC(=O)C(c1ccccc1)c1ccccc1)NCc1ccco1	1.8%	16.0	17.8µM*	-2.2%	?
Cc1ccn2cc(C(=O)Nc3ccc4c(c3)OCCO4)nc2c1	-0.1%	-89.1*	4.47µM*	?	1.26µM*
O=C(Nc1ccc(F)cc1F)c1ccccc1NC(=O)C1CC=CCC1C(=O)O (centres undefined)	8.2%	57.4	1.6%	-3.7%	-2.5%
CCOc1ccccc1NC(=O)C(OC(=O)c1ccc(O)cc1)c1ccccc1 (centres undefined)	8.9%	21.8	?	9.1%	17.8µM*
CN(C(=O)COC(=O)c1cc(NS(=O)(=O)c2cc([N+](=O)[O-])ccc2Cl)ccc1O)C1CCCCC1	?	-80.8*	-5.8%	0.1%	?
O=c1[nH]cc(S(=O)(=O)N2CCN(c3ccccc3F)CC2)c(=O)[nH]1	·	-3.6	·	·	·
Cc1ccc(NC(=S)N2CCC(NC(=O)c3ccco3)CC2)cc1C	-35.2%	2.1	15.8%	1.5%	-20.0%
COc1cc2c(cc1OC)C(C)N(C(=O)C(NC(=O)c1ccccc1)C(C)C)CC2 (centres undefined)	-0.4%	39.2	-3.2%	2.0%	-12.9%
O=C(CCl)N(Cc1cc(=O)[nH]c2ccccc12)c1ccccc1	?	-77.6*	?	9.5%	?
CCCCN(C)CC(O)Cn1cc(/C=C/C(=O)c2cccs2)c2ccccc21 (centres undefined)	16.4µM*	-56.2*	?	23.1µM*	?
CCCNC(=O)/C=C/c1ccc(C(C)C)cc1	0.9%	-6.8	0.1%	-2.9%	-6.8%
Cc1ccc(C(=O)Nc2ccccc2N2CCCC2)s1	3.5%	30.5	·	?	·
Cc1sc2ncnc(N[C@@H](Cc3ccccc3)C(=O)O)c2c1C	-18.9%	27.6	-1.2%	19.7%	27.1%
SMILES	MCF10A rerep	IL1B secr inh	Gal4-VP16 FLuc	SW480 rereplic	RORgamma inh
O=c1[nH]c2ccccc2nc1N1CCOCC1	-3.8%	-22.3	-4.7%	-5.0%	14.8%
COCCCn1c(=O)/c(=C\c2ccccc2OC(C)C)s/c1=C(/C#N)C(=O)Nc1ccc(C(=O)O)cc1	25.9µM*	-4.0	-27.0%	?	43.9%
COc1ccc(CNc2nc(NCc3ccc(OC)cc3)c3[nH]cnc3n2)cc1	11.6µM*	10.0	-19.7%	5.1%	-20.3%
Cc1c(C(=O)OCc2nc3ccsc3c(=O)[nH]2)oc2ccccc12	-1.1%	6.5	·	-7.4%	·
COc1ccccc1N1CCN(CCCn2c(=S)[nH]c3ccccc3c2=O)CC1	7.2%	-20.9	?	-6.1%	12.6µM*
Cn1cccc1/C=N\NC(=O)c1cncc(Br)c1	?	·	?	?	12.6µM*
C[C@@H]1COC(=O)[C@@H](Cc2ccc(F)cc2)C/C=C\C[C@@H](CC(=O)NCCO)C(=O)N1	-26.6%	40.9	·	0.2%	·
CN(C)CC[n+]1ccc(C(=O)c2ccccc2)cc1	-1.7%	6.6	6.2%	-0.6%	17.3%[1.91 µM]
CSc1ccc(C2C(C#N)=C(N)Oc3c2ccc(=O)c2c(C)oc(C)c32)cc1 (centres undefined)	18.4µM*	-7.6	?	9.6%	6.31µM*
c1ccc2sc(-c3ccc4c(c3)OCO4)nc2c1	?	5.0	2.24µM*	8.1%	?
O=C1C=C(O)c2ccccc2C1=O	·	·	-0.2%	·	-7.2%
CCCCNC(=O)CSc1nc(COc2ccccc2)nc2ccccc12	-14.8%	-98.7*	-13.0%	-0.6%	9.7%
S=C(NC1CCCCC1)NN(c1ccccc1)c1ccccc1	?	9.2	5.62µM*	-1.3%	2.51µM*
C=CCNC(=S)NNC(=O)CCC(O)COCCC(C)C (centres undefined)	9.1%	6.2	3.4%	-3.8%	-36.9%
CC(C)Cc1ccc(C2=CSC3=NCCN23)cc1	?	?	·	11.6%	·
O=C(Nc1ccccc1)N1CCN(Cc2ccc(Cl)cc2)CC1	-6.5%	-9.9	-19.5%	?	45.8%
CC(C(=O)Nc1ccccc1F)N1CCN(C)CC1 (centres undefined)	·	·	0.0%	·	-6.9%
COc1ccc(C(CCNCc2ccc(N(C)C)cc2)c2ccccc2OC)cc1 (centres undefined)	?	-101.1*	-24.0%	5.3%	-4.1%
COC(=O)/C(=C\Nc1ccc(Cl)cc1Cl)NC(=O)c1ccc(OC)cc1	18.4µM*	-7.5	-18.2%	6.51µM*	8.0%
COc1ccc(-c2nc3cnc(Oc4cccc(Cl)c4)nc3n(C3CC3)c2=O)cc1	·	·	-0.2%	·	-4.4%
CC(CN1CCOCC1)OC(=O)c1ccc(Br)cc1 (centres undefined)	?	31.1	?	?	2µM*

Assay outcomes: PubChem, National Center for Advancing Translational Sciences (NCATS)
